From PubChem
PLK1 PBD block – blocks phosphopeptide binding to human PLK1 polo-box domain; Potency, µM, for inactives: max response, negative = inhibition, usual class: inhibitors; Plk1 PBD binding of FITC phosphopeptide, fluorescence polarization; 360,000 tested, 2.8% active; P53350; note: potency is the fitted concentration of half-maximal effect; series mostly up to about 57 µM; nearly all actives have a fitted effect of over 65% in size
VDR inh – inhibitors of human vitamin D receptor; P11473; VDR-SRC2-3 peptide fluorescence polarization, 2 h; Potency, µM, inactives show max response, negative = inhibition, usual class: inhibitors; 400,000 tested, 0.93% active; AID 504847; note: potency is the fitted concentration of half-maximal effect
Target sequence (P11473 whole entry, looked up): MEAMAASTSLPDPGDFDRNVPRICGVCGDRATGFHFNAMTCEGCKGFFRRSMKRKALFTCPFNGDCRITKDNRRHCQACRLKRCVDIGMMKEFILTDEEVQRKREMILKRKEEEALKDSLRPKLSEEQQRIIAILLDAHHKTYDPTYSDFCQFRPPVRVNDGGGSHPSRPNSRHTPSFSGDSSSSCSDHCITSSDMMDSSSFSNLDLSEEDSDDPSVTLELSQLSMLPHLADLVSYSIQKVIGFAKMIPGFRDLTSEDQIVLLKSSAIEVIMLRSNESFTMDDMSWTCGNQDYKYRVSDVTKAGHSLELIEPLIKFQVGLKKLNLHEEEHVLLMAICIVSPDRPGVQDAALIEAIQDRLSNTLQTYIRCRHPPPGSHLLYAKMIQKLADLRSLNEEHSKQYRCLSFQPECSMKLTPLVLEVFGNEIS
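Fluorescence polarization assay measuring small-molecule disruption of VDR binding to the coregulator peptide SRC2-3. Compounds were pin-transferred (23 nl) into the reagent mix and incubated 2 h at room temperature before reading.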
PI4K2A block – inhibitors of human PI4K2A; purified PI4K2A, ADP-Glo luminescence, 1 h; stronger effect = lower value; AID 1346378; activity change, negative = inhibition, % at 76.9 µM; 420,000 tested, 0.13% active; in the data active = activity change below about -50%; inconclusive = mostly about -30% to -49%;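 note: -100% = wells without enzyme as full effect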
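ADP-Glo luminescence measured ADP generated by PI4K2A enzyme (4 ug/mL before mixing) with 1.2 mM PI substrate (pre-mix) and 300 microM ATP (pre-mix). Tris pH7.5 buffer with MgCl2, Triton X-100; 1 h reaction at ambient temperature.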
GLS inh – blocks human kidney-isoform glutaminase activity | AID 624170 | O94925 | GLS enzymatic activity, qHTS titration | 410,000 tested, 0.21% active | Potency, µM (highest dose often 45.5 µM), for inactives: top-dose activity change, negative = inhibition, actives largely listed as inhibitors; note: potency is the fitted concentration of half-maximal effect
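Human kidney-isoform GLS in 45 mM KH2PO4 pH 8.2, 0.02% Tween-20, with compound, started with 1mM L-Glutamine (added stock). Glutamate oxidase/HRP/Amplex red coupled fluorescence read at start and after 30 min at RT.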
KAT2A inh – GCN5L2 (KAT2A) acetyltransferase inhibition. 390,000 tested, 0.21% active. AID 504327. Potency, µM (titrated, usually from 58.9 µM), inactives show top-dose activity change, negative = inhibition, most hits filed as inhibitors. GCN5L2 HAT assay, ThioGlo1 CoA-SH fluorescence. Q92830; note: potency is the fitted concentration of half-maximal effect
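Preincubate 20nM GCN5L2 with compound 15 min, RT → add 50uM ThioGlo1 + 75uM H3(1-25) + 70uM acetyl-CoA → read fluorescence 0 and 20 min. Primary qHTS; fluorescent artifacts likely.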
The depositor's hits bear a star; ? = inconclusive; · = no result given; ! = a repeat was not active; [ ] = another dose, or the depositor's remark. This is a sample that favours compounds with a hit; in the whole collection about 3.1% have one here. Unless noted, calls come from the whole dose curve; as a rule, active = well fitted curve in the direction sought with a large enough effect; inconclusive = small, poorly fitted or top-dose-only effect, or another doubt; inactive = no such curve, though single readings can be large; an effect the other way counts as inactive or inconclusive. Unless noted, % is set by controls: 0 for no effect and ±100 for the full control effect.

SMILES	PLK1 PBD block	VDR inh	PI4K2A block	GLS inh	KAT2A inh
CCc1cc2c3c(c1)C(C)CC(C)(C)N3C(=O)/C2=C1\SC(=O)NC1=O (centres undefined)	29.9µM*	0.0%	-1.2	0.0%	-0.1%
O=C(Nc1c(-c2ccccc2)nc2ncccn12)C1CC1	·	·	1.1	·	·
OC(c1ccccc1)c1nc2ccccc2s1 (centres undefined)	11.9µM*	-8.4%	-1.6	0.7%	-2.8%
Cc1cccc(C)c1NC(=O)C1CCCN1S(=O)(=O)c1cccc2cccnc12 (centres undefined)	·	·	0.0	·	·
CCCC(=O)N1CCC[C@]2(CC[C@@H](CCC(C)=O)O2)C1	·	·	-2.4	·	·
CC(C)(Oc1ccc(Cl)cc1)C(=O)OCCCOC(=O)C(C)(C)Oc1ccc(Cl)cc1	·	·	2.7	·	·
CCCCCn1nnnc1C1(C)Cn2nccc2C(=O)N1Cc1ccco1 (centres undefined)	·	·	-2.6	·	·
CCn1c2ccccc2c2cc(C=NNC(=O)CSc3nc4ccccc4c(=O)n3-c3ccccc3)ccc21	·	·	-0.9	·	·
Cc1c(CC(=O)N2CCN(C(=O)C3COc4ccccc4O3)CC2)c(=O)oc2cc(O)c(Cl)cc12 (centres undefined)	-4.9%	3.3%	2.2	7.0%	?
COc1ccc(-c2cc(C(F)(F)F)nc(NCc3ccccc3)n2)cc1OC	·	-8.9%	-1.6	3.2%	-11.2%
O=C(Nc1ccc(Cl)c(Cl)c1)C1CCCN1S(=O)(=O)c1cccc2cccnc12 (centres undefined)	·	·	-6.1	·	·
CCCc1cnc2c(c1SCC(=O)Nc1ccc([N+](=O)[O-])cc1)c(=O)n(C)c(=O)n2C	·	2.6%	1.2	-14.9%	-14.7%
CCC(NC(=O)OCc1ccccc1)C(=O)Oc1ccc2ccc(=O)oc2c1 (centres undefined)	29.9µM*	?	30.6	16.9%	-25.3%
COc1ccc(Cl)cc1S(=O)(=O)NC(C)C(=O)NCc1ccc2c(c1)OCO2 (centres undefined)	23.8µM*	?	0.5	-18.3%	-5.7%
Cc1c(CC(=O)NCC(=O)O)c(=O)oc2cc3occ(-c4ccccc4)c3cc12	-14.3%	-8.4%	5.8	3.98µM*	-4.2%
COc1ccc(CN2CC(C(=O)N3CC(C)CC(C)C3)CC2=O)cc1 (centres undefined)	26.7µM*	-9.0%	0.2	1.0%	-1.3%
COc1cccc(-c2coc3c(C)c4oc(=O)c(CCC(=O)O)c(C)c4cc23)c1	?	?	-0.6	?	-12.7%
CN(C)CCCNc1c2c(nc3ccccc13)CCC2	26.7µM*	-28.3%	-1.2	39.1%	-6.0%
Clc1ccc(-c2nn3c(-c4ccncc4)nnc3s2)c(Cl)c1	·	·	·	·	1.1%
C/C(=N\OC(=O)c1ccc(C)cc1)c1sc(C)nc1C	-10.0%	-7.7%	4.7	4.3%	2.6%
CS(=O)(=O)N1CCN(c2ccc(C(=O)NC34CC5CC(CC(C5)C3)C4)cc2[N+](=O)[O-])CC1	26.7µM*	-12.5%	2.4	11.7%	-2.4%
COc1ccccc1C(=O)Nc1ccc2c(c1)CCCN2C(=O)c1ccccc1	23.8µM*	?	-0.7	-6.5%	-8.6%
N#Cc1ccc2c(c1)C[C@]1(c3ccsc3)Oc3c(c(=O)oc4ccccc34)C2O1	·	·	·	·	-18.9%[12.7 µM]
CS(=O)(=O)N1CCN(c2ccc(NC(=O)C(c3ccccc3)c3ccccc3)cc2)CC1	-1.9%	-3.7%	-1.7	6.2%	-2.7%
COc1ccc(N=c2ssnc2Cl)cc1	1.68µM*	?	12.4	-9.6%	12.6µM*
SMILES	PLK1 PBD block	VDR inh	PI4K2A block	GLS inh	KAT2A inh
CC(=O)Nc1cccc(NC(=O)c2ccc(C(=O)Nc3cccc(NC(C)=O)c3)nc2)c1	-10.1%	-12.8%	-6.9	1.0%	-5.5%
O=C(O)c1cccc(S(=O)(=O)Nc2ccc(O)c(Sc3nc4ccccc4s3)c2)c1	21.2µM*	-27.3%	-0.4	?	-14.5%
c1ccc(Nc2ccccn2)nc1	-3.8%	0.6%	-8.1	-1.7%	-1.1%
Cc1ccc(S(=O)(=O)c2ccc([N+](=O)[O-])cn2)cc1	?	25.1µM*	18.0	-10.7%	-0.1%
COC(=O)/C=C1/S/C(=N/NC(=O)c2ccc(OC)cc2)NC1=O	-12.8%	-2.0%	4.0	18.6%	-12.2%
Cc1ccc(NC(=O)c2cc(-c3ccc(F)cc3)on2)cc1C	23.8µM*	-29.6%	0.4	-2.3%	1.3%
O=C(NCCCCN1CCN(c2cccc(Cl)c2Cl)CC1)c1ccc2c(c1)Cc1ccccc1-2	·	5.6%	·	·	0.0%
O=C(NCCCCc1ccccc1)c1cccc(NC(=O)C2CC2)c1	18.9µM*	79.4µM*	-5.3	-4.0%	·
CCN1CCN(C(c2cccc(Cl)c2)c2c(O)cc(C)n(CCOC)c2=O)CC1 (centres undefined)	·	-14.8%	1.2	13.0%	-8.9%
Cc1ccc2c(C(=O)CN3CCC4(CC3)OCCO4)c(C)[nH]c2c1	-1.7%	4.2%	-1.1	-0.1%	-3.6%
O=C1CCC2(CCCCC2)N1CCCO	·	·	6.4	·	·
Cc1ccc2c(c1)sc1nc(=O)ccn12	15µM*	-27.2%	4.0	16.5%	3.6%
Nc1[nH]c(C(=O)c2ccccc2)c(-c2ccc3ccccc3c2)c1C(=O)NCCc1ccc(Cl)cc1	·	·	-2.7	·	·
CO[C@H]1C[C@@H]2CC[C@@H](C)[C@@](O)(O2)C(=O)C(=O)N2CCCC[C@H]2C(=O)OC([C@H](C)C[C@@H]2CC[C@@H](O)[C@H](OC)C2)CC(=O)[C@H](C)/C=C(\C)[C@@H](O)[C@@H](OC)C(=O)[C@H](C)C[C@H](C)/C=C/C=C/C=C/1C (some centres undefined)	·	44.7µM*!	·	·	-21.9%
O=C(CCS(=O)(=O)c1nc(-c2cccs2)cc(C(F)(F)F)n1)Nc1ccc(OC(F)(F)F)cc1	·	14.1µM*	-68.4*	6.1%	-5.6%
c1ccc(CSC2=NCCCN2)cc1	-1.5%	-10.9%	5.2	-1.8%	-1.3%
O=C(CN(c1ccccc1Cl)S(=O)(=O)c1ccccc1)N/N=C/c1ccccc1C(=O)O	-16.2%	-11.6%	4.4	3.5%	2.0%
Cc1ccc([C@H]2C(C(=O)O)=CC[C@@H](c3ccc(C)cc3)N2S(=O)(=O)c2ccc(C)cc2)cc1	?	-21.9%	-3.3	18.7%	-5.3%
O=C(NCCc1ccccc1)OCc1cn(Cc2ccccc2F)nn1	·	·	-2.8	·	·
O=C(Cn1cccc1C(=O)c1ccccc1)NCc1cccc(Cl)c1	23.8µM*	-20.6%	-1.1	-13.3%	-4.1%
O=C(O)CN1C(=O)/C(=C\c2ccccc2OCc2ccc(F)cc2)SC1=S	26.7µM*	?	-5.6	35.4%	-10.2%
C#CCCc1cscc1/C=[N+](\[O-])c1ccc(C(=O)OCC)cc1	7.52µM*	?	-0.6	?	-7.2%
O=C1CCCN2N=C(SCC(=O)Nc3ccc(OC(F)(F)F)cc3)SC2=N1	-4.9%	-4.3%	2.1	-1.4%	-2.5%
Cc1nn(Cc2ccccc2)c2c1C(c1cccnc1)C(C#N)=C(N)O2 (centres undefined)	?	-22.3%	-8.8	4.0%	-18.7%
CC(C)Oc1cccc(-c2nnc(SCC(=O)Nc3ccc4c(c3)OCCO4)n2N)c1	-18.9%	-13.1%	-2.3	-0.1%	25.1µM*
CCCN1CCN(CCCNC(=O)Cn2nc(C)n3c(cc4cc(F)ccc43)c2=O)CC1	29.9µM*	-13.8%	12.7	-13.5%	-1.4%
